# Reference: PubChem BioAssay (EPA / NIEHS)
# Where “and” joins values, the source holds several entries; their conditions need not be identical. Equal entries are not always repeated. Results filed as inconclusive are left out. Some compounds were tested as several samples or in several runs, with calls that do not always agree. Calls of active or inactive are those of the source. The calls were made as follows: active = hit-call score of the fitted dose curve at least 0.9, where 1 is the maximum; inconclusive = response in the unintended direction; inactive = score below 0.9.
# Experiments:
# [1] = ATG_XTT_Cytotoxicity: Cytotoxicity Assessment in the Attagene TRANS-FACTORIAL HepG2 Assay (AID 2283584)
# Method in brief: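 XTT readout of cell number in transfected HepG2 cells, 24 h post-dosing; DMSO serves as negative control and baseline, with activity taken as loss of viability signal.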
# [2] = TOX21_p53_BLA_p2_viability: Viability Assessment in the Tox21 HCT-116 p53 Agonism Beta-lactamase Assay, Phase 2 (AID 2283591);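 also: compound exposure lasted 16 h at 37 °C; actives lower the ATP signal meaning cytotoxicity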
# Method in brief: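 HCT116 p53-bla cells, 4000/well, dosed after 5 h plating (217-fold dilution of DMSO stocks) and incubated 16 h at 37C. Viability taken as cellular ATP by CellTiter-Glo luminescence after 30 min RT; signal loss marks cytotoxicity.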
# [3] = biological target: Cellular tumor antigen p53 (Homo sapiens) (UniProt P04637); test: TOX21_p53_BLA_p2_ratio: Tox21 HCT-116 p53 Agonism Beta-lactamase Assay, Ratio, Phase 2 (AID 2283592)
# Sequence of Cellular tumor antigen p53 (Homo sapiens) (P04637 whole entry, looked up): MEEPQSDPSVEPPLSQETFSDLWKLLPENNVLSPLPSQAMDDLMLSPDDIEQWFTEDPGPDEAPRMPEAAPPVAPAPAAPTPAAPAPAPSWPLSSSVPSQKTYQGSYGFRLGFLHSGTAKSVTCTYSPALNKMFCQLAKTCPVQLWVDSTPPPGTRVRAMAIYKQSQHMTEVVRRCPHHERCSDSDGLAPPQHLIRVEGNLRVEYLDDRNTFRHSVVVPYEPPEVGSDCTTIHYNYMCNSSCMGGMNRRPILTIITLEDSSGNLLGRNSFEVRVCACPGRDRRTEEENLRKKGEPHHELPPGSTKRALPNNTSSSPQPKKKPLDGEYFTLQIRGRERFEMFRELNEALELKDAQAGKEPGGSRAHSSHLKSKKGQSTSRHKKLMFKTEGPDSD
# Method in brief: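 In this cell-based reporter format, HCT116 cells were dosed with chemicals delivered from DMSO by 217-fold dilution and incubated 16 h at 37C. Emission at 460 and 530 nm after 2 h CCF4-AM loading provided the ratio, fitted upward versus DMSO.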
# [4] = TOX21_p53_BLA_p3_viability: Viability Assessment in the Tox21 HCT-116 p53 Agonism Beta-lactamase Assay, Phase 3 (AID 2283593);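 also: cells exposed to compound for 16 h before reading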
# Method in brief: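 HCT116 cells, 4000/well, dosed 5 h after plating by pin transfer (217-fold dilution from DMSO stock) and incubated 16 h at 37C, 5% CO2. Viability read as ATP luminescence with CellTiter-Glo after 30 min at room temperature.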
# [5] = biological target: Cellular tumor antigen p53 (Homo sapiens) (UniProt P04637); test: TOX21_p53_BLA_p3_ratio: Tox21 HCT-116 p53 Agonism Beta-lactamase Assay, Ratio, Phase 3 (AID 2283596)
# Method in brief: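 HCT116 p53-bla cells (4000/well) given compound in DMSO (217-fold dilution) after 5 h, incubated 16 h at 37C. CCF4-AM substrate 2 h at room temperature; 460/530 nm emission ratio, gain fitted against DMSO.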
# [6] = TOX21_p53_BLA_p4_viability: Viability Assessment in the Tox21 HCT-116 p53 Agonism Beta-lactamase Assay, Phase 4 (AID 2283597);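 also: hits lower the luminescence signal meaning cytotoxicity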
# Method in brief: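 We seeded HCT116 p53 reporter cells at 4000/well and waited 5 h. We then added compounds in DMSO at a 217-fold dilution and incubated for 16 h. Viability was read as CellTiter-Glo luminescence after 30 min at RT.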
# [7] = biological target: Cellular tumor antigen p53 (Homo sapiens) (UniProt P04637); test: TOX21_p53_BLA_p5_ratio: Tox21 HCT-116 p53 Agonism Beta-lactamase Assay, Ratio, Phase 5 (AID 2283599)
# Method in brief: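 HCT-116 p53-bla cells (4000/well) plated 5 h, dosed with compound (217-fold DMSO dilution) for 16 h at 37 C; CCF4-AM substrate 2 h at room temperature. Activity is the 460/530 nm emission ratio (405 nm excitation), fitted in gain-of-signal direction versus DMSO.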
# [8] = biological target: Cellular tumor antigen p53 (Homo sapiens) (UniProt P04637); test: TOX21_p53_BLA_p4_ratio: Tox21 HCT-116 p53 Agonism Beta-lactamase Assay, Ratio, Phase 4 (AID 2283601)
# Method in brief: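 HCT-116 p53 beta-lactamase reporter cells (4000/well) preincubated 5 h, then compound (217-fold dilution of DMSO stock) for 16 h at 37C. CCF4-AM substrate added 2 h at room temperature; 460/530 nm emission ratio fitted upward versus DMSO.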
# [9] = TOX21_p53_BLA_p5_viability: Viability Assessment in the Tox21 HCT-116 p53 Agonism Beta-lactamase Assay, Phase 5 (AID 2283600)
# Method in brief: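 Compounds, pinned from DMSO at 217-fold dilution, were left on the cells for 16 h. The viability endpoint was ATP content measured by CellTiter-Glo luminescence, where falling signal reflects cytotoxicity.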
# [10] = Tanguay_ZF_120hpf_MORT_legacy: (Legacy) Oregon State University Tanguay Lab 120 Hour Post-fertilization zebrafish Assay for Mortality (AID 2283633)
# Method in brief: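 Brightfield scoring of embryo death (binary) at 24 and 120 hpf; static exposure 6–120 hpf, 28C, sealed and foil-covered. Pronase-dechorionated 5D wild-type larvae, single embryo per well. DMSO 0.64% v/v; trimethyltin chloride 5uM positive control.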
# [11] = Tanguay_ZF_120hpf_YSE_legacy: (Legacy) Oregon State University Tanguay Lab 120 Hour Post-fertilization zebrafish Assay for Yolk Sac Edema (AID 2283634)
# Method in brief: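 Binary brightfield scoring of yolk sac edema at 120 hpf; DMSO baseline, gain-of-signal fitting. Dechorionated 5D larvae, one per well, static exposure 6–120 hpf, 28C, 0.64% DMSO. Dead embryos not scored.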
# [12] = Tanguay_ZF_120hpf_AXIS_legacy: (Legacy) Oregon State University Tanguay Lab 120 Hour Post-fertilization zebrafish Assay for Body Axis Malformation (AID 2283635)
# Method in brief: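 Embryos: 5D wild-type, pronase-dechorionated 4 hpf; static exposure 6–120 hpf, 28C, sealed, dark, 1 embryo/well, 0.64% DMSO. 120 hpf axis malformation scored present/absent; dead embryos excluded. Analysed as gain of signal vs DMSO.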
# [13] = Tanguay_ZF_120hpf_EYE_legacy: (Legacy) Oregon State University Tanguay Lab 120 Hour Post-fertilization zebrafish Assay for Eye Malformation (AID 2283636);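 also: binary presence or absence of eye malformation scored by brightfield in 120 hpf larvae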
# Method in brief: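 Dechorionated Tropical 5D zebrafish embryos, one per well from 6 hpf, static exposure to 120 hpf at 28C, 0.64% DMSO. Eye malformation scored present/absent by brightfield; dead embryos not scored.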
# [14] = Tanguay_ZF_120hpf_SNOU_legacy: (Legacy) Oregon State University Tanguay Lab 120 Hour Post-fertilization zebrafish Assay for Snout Malformation (AID 2283637)
# Method in brief: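 Dechorionated tropical 5D wild-type zebrafish embryos exposed statically from 6 to 120 hpf at 28C, one per well, in 0.64% DMSO. Snout malformation scored as present/absent by brightfield at 120 hpf; dead embryos not scored.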
# [15] = Tanguay_ZF_120hpf_JAW_legacy: (Legacy) Oregon State University Tanguay Lab 120 Hour Post-fertilization zebrafish Assay for Jaw Malformation (AID 2283638)
# Method in brief: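 Binary jaw-malformation calls at 120 hpf by brightfield imaging; DMSO (0.64% v/v) = baseline. Embryos: 5D wild-type, pronase-dechorionated, one per well from 6 hpf, static exposure, 28C, sealed, dark.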
# [16] = Tanguay_ZF_120hpf_OTIC_legacy: (Legacy) Oregon State University Tanguay Lab 120 Hour Post-fertilization zebrafish Assay for Otic Vesicle Malformation (AID 2283639)
# Method in brief: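 Tropical 5D wild-type zebrafish embryos statically exposed in 0.64% DMSO at 28C until 120 hpf; 5uM trimethyltin chloride as positive control. Otic vesicle malformation scored present/absent by brightfield; dead embryos not scored; gain fitted versus DMSO.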
# [17] = Tanguay_ZF_120hpf_PE_legacy: (Legacy) Oregon State University Tanguay Lab 120 Hour Post-fertilization zebrafish Assay for Pericardial Edema (AID 2283640)
# Method in brief: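 Static waterborne exposure, 5D wild-type embryos, 28C, to 120 hpf; final DMSO 0.64% (vol/vol). Binary PE call at 120 hpf by brightfield; fitted upward vs DMSO baseline. 5uM trimethyltin chloride as positive control.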
# [18] = Tanguay_ZF_120hpf_BRAI_legacy: (Legacy) Oregon State University Tanguay Lab 120 Hour Post-fertilization zebrafish Assay for Brain Malformation (AID 2283641)
# Method in brief: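 Read-out: binary brain morphology call at 120 hpf (brightfield), fitted in gain-of-signal direction vs DMSO. Wild-type Tropical 5D embryos, static exposure, 28C, 0.64% DMSO final; 5uM trimethyltin chloride as positive control.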
# [19] = Tanguay_ZF_120hpf_SOMI_legacy: (Legacy) Oregon State University Tanguay Lab 120 Hour Post-fertilization zebrafish Assay for Somite Malformation (AID 2283647)
# Method in brief: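 Binary brightfield scoring of somite defects at 120 hpf in 5D wild-type larvae; one dechorionated embryo per well, static exposure from 6 hpf, 28C, sealed and dark. Final DMSO 0.64%; trimethyltin chloride 5uM positive control.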
# [20] = Tanguay_ZF_120hpf_PFIN_legacy: (Legacy) Oregon State University Tanguay Lab 120 Hour Post-fertilization zebrafish Assay for Pectoral Fin Malformation (AID 2283648);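 also: each larva judged yes or no for fin defect by brightfield with dead larvae skipped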
# Method in brief: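 Dechorionated Tropical 5D wild-type zebrafish embryos, one per well, statically exposed from 6 to 120 hpf at 28C with 0.64% DMSO final. Pectoral fin malformation scored present/absent by brightfield at 120 hpf; not scored in dead embryos.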
smiles,measurement,setting,value
COc1ccccc1NC(=O)CC(C)=O,outcome,[1],inactive
same,outcome,[2],inactive
same,outcome,[3],inactive
same,outcome,[4],inactive
same,outcome,[5],inactive
same,outcome,[6],inactive
same,outcome,[7],inactive
same,outcome,[8],inactive
C[C@H](CCC(=O)O)[C@H]1CC[C@H]2[C@@H]3CC[C@@H]4C[C@H](O)CC[C@]4(C)[C@H]3CC[C@]12C,outcome,[1],inactive
same,AC50,[2],16.3 µM (active) and 14.2 µM (active)
same,AC50,[3],21.8 µM (active)
same,outcome,[3],inactive
same,AC50,[4],31.4 µM (active) and 30 µM (active)
same,AC50,[7],18.2 µM (active)
same,outcome,[7],inactive
same,outcome,[8],inactive
CC(=O)c1ccc(O)cc1,outcome,[1],inactive
same,outcome,[2],inactive
same,outcome,[3],inactive
same,outcome,[4],inactive
same,outcome,[5],inactive
same,outcome,[7],inactive
same,outcome,[9],inactive
same,outcome,[8],inactive
C=CC(=O)OCC(CO)(COC(=O)C=C)COC(=O)C=C,outcome,[1],inactive
NC(N)=NC(N)=NCCc1ccccc1,outcome,[1],inactive
same,outcome,[2],inactive
same,AC50,[3],20.4 µM (active)
same,outcome,[3],inactive
same,outcome,[4],inactive
same,AC50,[5],30.6 µM (active)
same,outcome,[5],inactive
same,outcome,[6],inactive
same,outcome,[7],inactive
same,outcome,[9],inactive
same,outcome,[8],inactive
OCCN1CCOCC1,outcome,[1],inactive
CCn1cc(C(=O)O)c(=O)c2ccc(C)nc21,outcome,[1],inactive
FC(F)(F)c1ccc(Cl)c(Cl)c1,outcome,[1],inactive
same,outcome,[2],inactive
same,outcome,[3],inactive
same,outcome,[4],inactive
same,outcome,[5],inactive
same,outcome,[6],inactive
same,outcome,[7],inactive
same,outcome,[8],inactive
CC(C)(C)c1ccc(S)cc1,outcome,[1],inactive
same,outcome,[2],inactive
Nc1ccc(O)c(N)c1,outcome,[1],inactive
same,outcome,[2],inactive
same,outcome,[3],inactive
same,AC50,[4],64 µM (active)
same,outcome,[4],inactive
same,outcome,[5],inactive
same,outcome,[6],inactive
same,outcome,[7],inactive
same,outcome,[8],inactive
NC(=O)c1cccnc1,outcome,[1],inactive
same,outcome,[2],inactive
same,outcome,[3],inactive
same,outcome,[4],inactive
same,outcome,[5],inactive
same,outcome,[6],inactive
same,outcome,[7],inactive
same,outcome,[8],inactive
CCCCCCOc1ccc(O)cc1,outcome,[1],inactive
same,AC50,[2],45.6 µM (active)
same,AC50,[3],34 µM (active)
same,outcome,[4],inactive
same,AC50,[5],36.3 µM (active)
same,AC50,[6],65 µM (active)
same,AC50,[7],52.4 µM (active)
same,outcome,[9],inactive
same,AC50,[8],72.5 µM (active)
CCCCOCCOCCO,outcome,[1],inactive
same,outcome,[2],inactive
same,outcome,[3],inactive
same,outcome,[4],inactive
same,outcome,[5],inactive
same,outcome,[6],inactive
same,outcome,[7],inactive
same,outcome,[9],inactive
same,outcome,[8],inactive
same,outcome,[10],inactive
same,outcome,[11],inactive
same,outcome,[12],inactive
same,outcome,[13],inactive
same,outcome,[14],inactive
same,outcome,[15],inactive
same,outcome,[16],inactive
same,outcome,[17],inactive
same,outcome,[18],inactive
same,outcome,[19],inactive
same,outcome,[20],inactive
C=CC(O)CCCCC (stereo not given),outcome,[1],inactive
same,outcome,[2],inactive
same,outcome,[3],inactive
same,outcome,[4],inactive
same,outcome,[6],inactive
same,outcome,[9],inactive
